# Results from the antibiotic and cytotoxicity screens of Wong et al. (2023).
# In all, about 39,000 compounds went through this assay and about 3,300 (8.5%) were called active. Only a selection was taken, and actives are over-represented in it overall.
# System: HepG2
# Assay: cytotoxicity call (relative viability < 0.9)
# Conditions: 10 µM
row,SMILES,cytotoxicity call
1,COCC(=O)N1C[C@H](C)[C@H](OC)CN(C)C(=O)c2cc(NC(=O)Nc3cccc(F)c3)ccc2OC[C@H]1C,inactive
2,COc1ccc(NC(=O)N(C)C[C@@H]2OCCCC[C@H](C)Oc3ccc(NS(=O)(=O)c4ccc(F)cc4)cc3C(=O)N([C@@H](C)CO)C[C@@H]2C)cc1,inactive
3,C[C@H](CO)N1C[C@H](C)[C@@H](CN(C)C(=O)Nc2cccc(F)c2)OCc2ccccc2-c2ccccc2C1=O,inactive
4,C[C@H](CO)N1C[C@H](C)[C@H](CN(C)S(=O)(=O)c2ccc(F)cc2)Oc2ccc(NC(=O)CCCN(C)C)cc2C1=O,inactive
5,Nc1nc(=O)n([C@@H]2O[C@H](CO)[C@@H](O)[C@@H]2F)cc1I,inactive
6,O=C(c1ccccc1)N1Cc2ccccc2[C@H]2OC(c3ccc(OCCCO)cc3)=N[C@@]2(Cc2ccccc2)C1=O,inactive
7,COC(=O)N/N=C/c1ccc([N+](=O)[O-])o1,inactive
8,Cc1ccc(S(=O)(=O)Nc2ccc3c(c2)C(=O)N([C@H](C)CO)C[C@H](C)[C@@H](CN(C)C(=O)Nc2ccccc2)OCCCC[C@H](C)O3)cc1,inactive
9,COc1ccc(S(=O)(=O)N(C)C[C@H]2Oc3ccc(NC(=O)c4ccncc4)cc3CC(=O)N([C@H](C)CO)C[C@@H]2C)cc1,inactive
10,C[C@@H]1CN([C@@H](C)CO)C(=O)c2cc(NC(=O)Nc3ccc(C(F)(F)F)cc3)ccc2O[C@@H]1CN(C)Cc1ccncc1,inactive
11,Brc1ccc2nc(N3CCCN(Cc4ccccc4)CC3)nc(NC3CCN(Cc4ccccc4)CC3)c2c1,active
12,Cn1c(=O)c2cc(S(=O)(=O)NCCC(=O)NC3CCCC3)ccc2n(C)c1=O,active
13,C[C@@H]1CN([C@H](C)CO)C(=O)c2cccc(NS(=O)(=O)c3cccs3)c2O[C@@H]1CN(C)CC1CC1,inactive
14,C[C@@H]1CCCCO[C@H](CN(C)S(=O)(=O)c2ccc(F)cc2)[C@@H](C)CN([C@H](C)CO)C(=O)c2cc(NC(=O)c3ccccc3)ccc2O1,inactive
15,COc1ccc(S(=O)(=O)N(C)C[C@@H]2Oc3cc(C#CC4CCCC4)ccc3S(=O)(=O)N([C@H](C)CO)C[C@H]2C)cc1,inactive
16,Cc1ccc(S(=O)(=O)N(C)C[C@H]2OCCCC[C@@H](C)Oc3ccc(NC(=O)Nc4ccc(F)cc4)cc3C(=O)N([C@@H](C)CO)C[C@@H]2C)cc1,inactive
17,C[C@H](CO)N1C[C@H](C)[C@H](CN(C)Cc2ccc(C(F)(F)F)cc2)Oc2ccc(NC(=O)Cc3cn(C)c4ccccc34)cc2CC1=O,inactive
18,CCc1nc2ccccc2c(N)c1C,inactive
19,CN(Cc1cnc2nc(N)nc(N)c2n1)c1ccc(C(=O)N[C@@H](CCC(=O)O)C(=O)O)cc1,active
20,Cc1ccc(S(=O)(=O)N(C)C[C@H]2Oc3cc(Br)ccc3S(=O)(=O)N([C@@H](C)CO)C[C@H]2C)cc1,inactive
21,C[C@H](CO)N1C[C@H](C)[C@H](CN(C)S(=O)(=O)c2cn(C)cn2)Oc2c(NC(=O)C3CCCCC3)cccc2C1=O,inactive
22,Cc1ccc(S(=O)(=O)N[C@@H](Cc2ccccc2)C(=O)NCCCn2cc(-c3ccc(C(=O)NO)s3)nn2)cc1,inactive
23,C[C@@H]1CN([C@@H](C)CO)S(=O)(=O)c2ccc(-c3cncnc3)cc2O[C@@H]1CN(C)C(=O)c1ccc2c(c1)OCO2,inactive

row,SMILES,cytotoxicity call
1,C=CC(C)(O)CCC=C(C)CCC=C(C)C (configuration not stated),active
2,C[C@@H]1CN([C@H](C)CO)C(=O)c2cc(NC(=O)Cc3cn(C)c4ccccc34)ccc2O[C@@H]1CN(C)Cc1ccc(C(F)(F)F)cc1,active
3,C[C@@H]1CN([C@H](C)CO)C(=O)c2cc(-c3ccncc3)cnc2O[C@@H]1CN(C)S(=O)(=O)c1ccc(F)cc1,inactive
4,Cc1c(C)n2c3c(=O)n(C)c(=O)n(C)c3nc2n1CCN1CCOCC1,inactive
5,O=C1O[C@@H](c2ccccc2)[C@@H](c2ccccc2)N2[C@@H](c3ccccc3OCCO)[C@]3(C(=O)Nc4ccc(C#CC5=CCCCC5)cc43)[C@@H](C(=O)N3CCCCCCC3)[C@H]12,active
6,C[C@@H]1CN([C@@H](C)CO)C(=O)Cc2cc(NS(=O)(=O)c3ccccc3)ccc2O[C@@H]1CN(C)Cc1ccc(-c2ccccc2)cc1,active
7,C[C@H]1CN([C@@H](C)CO)C(=O)Cc2cc(NC(=O)Nc3ccc(C(F)(F)F)cc3)ccc2O[C@H]1CN(C)C(=O)NC1CCCCC1,inactive
8,NC(=O)CSc1nnnn1-c1cccc(O)c1,inactive
9,COc1ccc(NC(=O)N2C[C@@H](O)COC[C@H]3O[C@@H](CC(=O)NCc4ccccc4OC)CC[C@@H]32)cc1,inactive
10,Cc1ccc(S(=O)(=O)Nc2ccc3c(c2)C(=O)N([C@H](C)CO)C[C@@H](C)[C@H](CN(C)CC2CCCCC2)OCCCC[C@@H](C)O3)cc1,inactive
11,CCOC(=O)c1nnn(-c2nonc2N)c1CN1CCSCC1,inactive
12,COc1ccc(NC(=O)Nc2ccc3c(c2)C(=O)N([C@@H](C)CO)C[C@@H](C)[C@H](CN(C)Cc2ccc(-c4ccccc4)cc2)O3)cc1,active
13,C[C@@H]1CN([C@H](C)CO)C(=O)c2cc(NS(=O)(=O)c3cn(C)cn3)ccc2O[C@H]1CN(C)C(=O)NC1CCCCC1,inactive
14,COc1ccc(S(=O)(=O)Nc2cccc3c2O[C@H](CN(C)S(=O)(=O)c2ccc(C)cc2)[C@H](C)CN([C@@H](C)CO)C3=O)cc1,inactive
15,COc1ccc(S(=O)(=O)N(C)C[C@H]2OCCCC[C@H](C)Oc3ccc(NC(=O)c4ccccc4)cc3C(=O)N([C@H](C)CO)C[C@@H]2C)cc1,inactive
16,C[C@@H]1CCCCO[C@@H](CN(C)Cc2ccc3c(c2)OCO3)[C@@H](C)CN([C@H](C)CO)C(=O)c2cc(NS(=O)(=O)c3ccc(F)cc3)ccc2O1,active
17,C[C@H](CO)N1C[C@H](C)[C@H](CN(C)Cc2ccc3c(c2)OCO3)Oc2ccc(NC(=O)Nc3ccc(C(F)(F)F)cc3)cc2C1=O,active
18,Cc1[nH]c2ccccc2c1C(=O)CSc1ccc(Cl)cc1,inactive
19,CCCNC(=O)COc1cccc([C@@H](CCc2ccc(OC)c(OC)c2)OC(=O)[C@@H]2CCCCN2C(=O)C(=O)C(C)(C)CC)c1,active
20,C[C@@H]1CN([C@H](C)CO)C(=O)c2cc(NC(=O)C3CC3)ccc2O[C@@H]1CN(C)Cc1ccc(Oc2ccccc2)cc1,inactive
21,Cc1ccc(=O)n(-c2ccccc2)c1,inactive
22,CO[C@H]1CN(C)C(=O)c2ccc(NC(=O)C3CC3)cc2OC[C@H](C)N(C(=O)Cc2ccccn2)C[C@@H]1C,inactive
23,C[C@H]1CCCCO[C@H](CN(C)C(=O)Nc2ccc3c(c2)OCO3)[C@@H](C)CN([C@@H](C)CO)C(=O)c2cc(NC(=O)Nc3ccc(C(F)(F)F)cc3)ccc2O1,inactive

row,SMILES,cytotoxicity call
1,C[C@H]1CCCCO[C@@H](CN(C)C(=O)Nc2ccc(C(F)(F)F)cc2)[C@@H](C)CN([C@@H](C)CO)C(=O)c2cc(NC(=O)Nc3ccccc3)ccc2O1,inactive
2,C[C@H]1CN([C@@H](C)CO)C(=O)c2cccc(NC(=O)Nc3cccc4ccccc34)c2O[C@@H]1CN(C)S(=O)(=O)c1cccs1,inactive
3,COc1cccc(NC(=O)N(C)C[C@@H]2Oc3ncc(C#Cc4cccnc4)cc3C(=O)N([C@H](C)CO)C[C@@H]2C)c1,inactive
4,NC(=O)NN=Cc1ccc([N+](=O)[O-])o1,active
5,CS(=O)(=O)Nc1ccc2c(c1)[C@H]1C[C@@H](CC(=O)NCc3ccc(-c4ccccc4)cc3)O[C@@H](CO)[C@H]1O2,inactive
6,C[C@@H]1CN([C@@H](C)CO)S(=O)(=O)c2ccc(C#CC(C)(C)O)cc2O[C@H]1CN(C)Cc1ccncc1,inactive
7,C[C@@H]1CN([C@H](C)CO)C(=O)Cc2cc(NC(=O)Nc3ccc(F)cc3)ccc2O[C@@H]1CN(C)Cc1ccc(-c2ccccc2)cc1,inactive
8,O=C(C[C@H]1CC[C@H]2[C@@H](COC[C@H](O)CN2C(=O)Nc2cccc(Cl)c2)O1)NCc1ccccc1F,inactive
9,CCOC(=O)/C(C#N)=C1/C=CN(C)C=N1,active
10,COc1ccc(NC(=O)N(C)C[C@@H]2OCCCC[C@H](C)Oc3ccc(NC(=O)Nc4ccc(C(F)(F)F)cc4)cc3C(=O)N([C@@H](C)CO)C[C@@H]2C)cc1,inactive
11,COCC(=O)Nc1ccc2c(c1)C(=O)N(C)[C@H]1CC[C@@H](CC(=O)N3CCc4ccccc4C3)O[C@@H]1CO2,inactive
12,C[C@H](CO)N1C[C@H](C)[C@@H](CN(C)Cc2ccc(C(=O)O)cc2)Oc2ccc(NC(=O)Nc3ccc(C(F)(F)F)cc3)cc2CC1=O,inactive
13,C[C@@H]1CN([C@@H](C)CO)C(=O)c2cc(NS(=O)(=O)c3ccc(Cl)cc3)ccc2O[C@@H](C)CCCCO[C@@H]1CN(C)S(=O)(=O)c1ccc(Cl)cc1,active
14,C[C@H]1CN([C@@H](C)CO)C(=O)Cc2cc(NC(=O)CCCCCC(=O)Nc3ccccc3N)ccc2O[C@@H]1CN(C)C(=O)Nc1cccc2ccccc12,inactive
15,Cc1cccc(-c2nc3ccccc3n2CCC(C)C)c1,inactive
16,C[C@H]1CN([C@@H](C)CO)S(=O)(=O)c2ccc(Br)cc2O[C@H]1CN(C)C(=O)Cc1ccccc1,active
17,COc1ccc(NC(=O)Nc2ccc3c(c2)C(=O)N([C@@H](C)CO)C[C@@H](C)[C@H](CN(C)Cc2ccc(Cl)c(Cl)c2)O3)cc1,inactive
18,C=CCn1c(N2CCN(c3ccc(OC)cc3)CC2)nc2c1c(=O)n(C)c(=O)n2C,inactive
19,COc1ccc(NC(=O)Nc2cccc3c2O[C@H](CN(C)Cc2ccc(-c4ccccc4)cc2)[C@H](C)CN([C@@H](C)CO)C3=O)cc1,active
20,C[C@@H]1CN([C@H](C)CO)C(=O)c2cc(NC(=O)Nc3cccc4ccccc34)ccc2O[C@H]1CN(C)Cc1ccc(Oc2ccccc2)cc1,active
21,CCC(=O)N1CCC[C@@H]1C(=O)O,inactive
